According to ChEMBL document CHEMBL4888484, “Replenishing the malaria drug discovery pipeline: Screening and hit evaluation of the MMV Hit Generation Library 1 (HGL1) against asexual blood stage Plasmodium falciparum ,using a nano luciferase reporter read-out” (2022):
Hit rate of the full screen: of about 4,800 compounds, about 420 (8.8%) showed an effect of 50% or more. The full list was thinned out, with strong results kept by preference.

system: Plasmodium falciparum; test: Confirmatory screen in NF54 nanoGlo assay, in single point, at 2uM, 72h; format: functional, Erythrocyte; conditions: timepoint 72 hour

| Compound | % Inhibition [%] |
| --- | --- |
| COc1ccc(CCNC(=O)CCCC(=O)NCc2ccccc2)cc1OC | -14 |
| O=C(c1coc(-c2ccccc2)n1)N1CCc2cc(Br)ccc21 | -4 |
| CC(C(=O)N1N=CCC1(O)C(F)(F)F)n1nc(C(F)(F)F)cc1C1CC1 (stereo unspecified) | -1 |
| Cc1nn(C)cc1S(=O)(=O)N1CCC[C@@H]1CCc1ccccn1 | -12 |
| O=C(Nc1ccc(OC(F)F)cc1)c1cc(C2CC2)nc2c1c(C1CC1)nn2-c1ccccc1 | -7 |
| O=C(Cc1cc(F)c(F)cc1F)N1CCOC[C@H]1c1ncon1 | -3 |
| O=C(c1[nH]nc(C2CC2)c1Br)N1CCC12CCC2 | -8 |
| Cc1ccc2nc3c(c(N)c2c1)CCCCN3C | -10 |
| CN(Cc1ccc(F)cc1Cl)[C@H]1CCc2nnc(C3CCOCC3)n2CC1 | -13 |
| COc1ccc(CCNC(=O)c2cc3c(=O)[nH]c(C)cn3n2)cc1OC | 67 |
| Cc1cc(NC(=O)Cn2c(=O)n(CC(C)C)c(=O)c3sccc32)no1 | -13 |
| Cc1ncc(C(=O)Nc2cc3c(=O)[nH]cnc3cc2F)c(C2CC2)n1 | 3 |
| CCn1cc(NC(=O)CCn2ncc3c(Cl)cccc32)cn1 | -6 |
| O=C(Cn1cccc1-c1nc(-c2ccc(F)c(Br)c2)no1)N1CCc2ccccc2C1 | 1 |
| CCn1nc(C(=O)N(C2CCCCC2)C2CC2)c2ccccc2c1=O | -10 |
| CCc1nc2c(C(=O)N3CCOc4c(C)cc(C)cc43)ccnc2[nH]1 | 72 |
| O=C(Nc1[nH]c(=O)ncc1F)c1cccc2ccccc12 | 84 |
| Cc1nnc(O)c(CNC(=O)COC2CCCC(C)C2)c1C (stereo unspecified) | -7 |
| Cc1ccccc1[C@H]1CCN(c2ccc(NC(=O)c3ccc(F)cc3)c(C(=O)O)c2)C1 | -11 |
| COc1ccc(CNCc2ccc(C)cc2)cc1Cn1ccnc1 | 42 |
| COc1cc(OC)cc(C(=O)Nc2cnc(N3CCCCC3)c(C)c2)c1 | 0 |
| Cc1ccc(N2CCN(S(=O)(=O)c3ccccc3)[C@@H](C)C2=O)cc1F | -5 |
| c1csc(-c2noc(Cc3c[nH]c4ccccc34)n2)c1 | 21 |
| COCCOc1ccc2c(n1)CCN(C(=O)c1ccc(OC)c(OC)c1)C2 | -12 |
| CN(CC#N)C(=O)c1ccc(Br)cc1Br | -12 |
| Fc1ccc(COc2cccc(CNCCN3CCOCC3)c2)cc1 | -8 |

| Compound | % Inhibition [%] |
| --- | --- |
| Cc1cc(C)n(-c2ccc(CN3C(=O)NC4(CCCC4)C3=O)cc2)n1 | -4 |
| COc1ccccc1CN(C(=O)c1ccc(C)cc1)c1ccc(CC(=O)NCCN2CCCCC2)cc1 | 39 |
| O=C(NCc1cccc(Br)c1)c1ccc(Cl)c(-n2cnc3cccnc32)c1 | -1 |
| Cc1ncoc1C(=O)N1CC(F)(F)C[C@H]1Cn1cc(C(=O)N2CCOCC2)nn1 | -1 |
| N#Cc1c(CN2CCOCC2)cc(=O)n2c1[nH]c1ccccc12 | -4 |
| CN1CCC(n2ncc3[nH]c(-c4ccc(C(F)(F)F)cc4)nc32)CC1 | 96 |
| Cn1c(=O)c2ccnn2c2ccc(C(=O)NC3CCN(Cc4ccccc4)CC3)cc21 | 23 |
| O=C(O)C1Cc2c([nH]c3ccccc23)C(/C=C/c2ccccc2)N1 (stereo unspecified) | -1 |
| COc1ccc(N2CCN(c3nc(-c4ccccc4)cs3)CC2)cc1 | -6 |
| CCOC(=O)Oc1c(OC)cc(C(=O)Nc2ccc3c(c2)sc(=O)n3C)cc1OC | 6 |
| Cc1cc(C)c(NC(=O)c2nnn(CC(=O)NCc3ccc(F)cc3)c2C)c(C)c1 | -9 |
| Cc1ccc(Cc2nc(N3CCCN(C(=O)CCc4ccccc4)CC3)c3cnn(-c4ccccc4)c3n2)cc1 | 1 |
| Cc1ccc(NC(=O)CN2CCC3(CC2)NC(c2ccc(OC(F)(F)F)cc2)=NO3)c(C)c1 | -5 |
| CCn1nc(C)c(CN(C)C(=O)c2nn3cccnc3c2Cl)c1C | -2 |
| CC1Cc2cc(-c3ccc(CNC(=O)C(C)(O)C4CC4)cc3)ccc2O1 (stereo unspecified) | 4 |
| O=C(O)c1cc(N2CCC(Cc3ccccc3)CC2)ccc1NC(=O)C1CCC1 | -14 |
| O=S(=O)(c1ccc(Cl)cc1)N1CCC(c2cc(-c3cccc(C(F)(F)F)c3)[nH]n2)CC1 | -1 |
| COc1cc(Cl)c(C)cc1NC(=O)c1cc(=O)n(-c2ccc(C)cc2)[nH]1 | -8 |
| Cc1coc(-c2cc(NC(=O)N(CCO)CC(F)F)ccc2C)n1 | -5 |
| COCCN(CC1CN(Cc2ccccc2OC)CC1c1ccccc1OC)C(=O)COC (stereo unspecified) | -2 |
| COc1ccc(NC(=O)CCC(=O)N2CCc3ccccc3C2)cc1 | 3 |
| Cc1cc(NC(=O)c2ccc(COc3ccc4ccccc4c3)o2)nn1C | -3 |
| CCc1n[nH]c(=O)c(C(=O)Nc2cnc3[nH]nc(C)c3c2)c1CC | -1 |
| O=C(Nc1ccccc1)N1CCC[C@H]1c1ccncc1 | -12 |
| Cc1cc(C(=O)Nc2cc(Br)c(=O)n(C)c2)no1 | -14 |
| O=S(=O)(c1ccc(Br)cc1)N1CCOC12CCCCC2 | -7 |

| Compound | % Inhibition [%] |
| --- | --- |
| O=C(N[C@H]1C[C@@H]2C[C@H]1CN2C(=O)c1cccc(C(F)(F)F)c1)c1ccccc1 | 3 |
| O=C(Cc1ccc(Cl)cc1Cl)N1CCc2[nH]nc(C(=O)N3CCN(c4ccccc4)CC3)c2C1 | -1 |
| Cc1cccc(OC[C@@H](O)Cn2cnc(C)c(C)c2=O)c1 | 5 |
| CCn1cc(CN2C(=O)C3CCCCC3C2=O)c(C)n1 (stereo unspecified) | -3 |
| CCCc1ccc(Cl)c(S(=O)(=O)Nc2nnc(C3CC3)o2)c1 | 2 |
| Cc1nn(C)c(NC(=O)Nc2cccc(Cl)c2)c1C1=CCCCC1 | -5 |
| Cc1cc(C(=O)N(CCN(C)C)c2ccccc2)c(C)s1 | -1 |
| CCOCCC1(CNC(=O)c2cc(C)n[nH]2)CCC1 | -1 |
| O=c1[nH]c2cc3c(cc2c(=O)n1CCc1nc(-c2ccccc2Br)no1)OCO3 | -4 |
| Cn1n[n+](CCCCC(Cl)(Cl)Cl)c2ccccc21 | 53 |
| Cc1ccc(CNCCC2=CCCCC2)cc1 | -2 |
| O=C(c1ccccc1OCC1CC1)N1CC(O)C1 | -5 |
| COC(=O)C1NS(=O)(=O)c2ccc(Cl)cc2C1(O)c1ccccc1F (stereo unspecified) | -5 |
| O=C(Cn1nnc2ccccc21)N(Cc1ccccc1)C1(C(=O)Nc2ccc3c(c2)OCO3)CCCCC1 | 23 |
| CC[C@@H](CO)NCc1cccc(OC)c1OCC(=O)NC(C)(C)C | -8 |
| CCOC1CC2(CCN(Cc3cc(Cl)c(OC)cc3Cl)C2)C1 (stereo unspecified) | 1 |
| COc1ccc(CNC(=O)N2C[C@H](C)OC3(CCCCC3)C2)cc1OC(F)F | -8 |
| O=C(Cc1ccccc1)Nc1c2c(nc3c1CCC3)CCCC2 | 3 |
| CC(C)n1nccc1N1C(=O)N[C@@H](CC(F)(F)F)C1=O | 0 |
| Cn1c(-c2ccc(Br)cc2)cn2cc(-c3ccc(Cl)cc3)nc12 | -5 |
| Cc1ccc(S(=O)(=O)Nc2c(S(=O)(=O)c3ccc(C)cc3)c3nc4ccccc4nc3n2C[C@H]2CCCO2)cc1 | 52 |
| CC1CCN(c2nccnc2Oc2ccc(C(=O)NCc3ccccc3Cl)cc2)CC1 | 59 |
| O=C(Nc1ccccc1Cl)N1CCC(N2CCc3sccc3C2)CC1 | 37 |
| Cc1nc(CC(=O)Nc2cc(C3CC3)nn2-c2ccccc2)cs1 | 1 |
| CC(C)CC[C@@H](CCNC1CCN(C)CC1)c1ccc(Cl)cc1 | 80 |
| CCn1nccc1C(=O)NC1CCN(c2nnc3ccc(Cl)cn23)CC1 | 0 |

| Compound | % Inhibition [%] |
| --- | --- |
| c1ccc(NC(Nc2nnn[nH]2)=C(c2ccccc2)c2ccccc2)cc1 | 0 |
| O=S(=O)(Nc1ccc(F)cc1OCC1CC1)c1cn[nH]c1 | -12 |
| O=C(C1CCCC2CCCCC21)N1CCN(c2ncccn2)CC1 (stereo unspecified) | -8 |
| Cn1nc(C(=O)N2CCCCC[C@H]2C2CCCCC2)ccc1=O | -10 |
| Cc1nnc2ccc(S(=O)(=O)N(Cc3ccccc3F)c3ccccc3)cn12 | -16 |
| COc1ccc(C(=O)N(C(=O)c2ccc(OC)cc2)c2c3c(nc4ccccc24)CCCC3)cc1 | 72 |
| Cc1ccc(Cn2cnc(NC(=O)CCn3c(=O)cc(C(F)F)c4cn(C)nc43)n2)cc1 | -8 |
| c1ccc2c[n+](Cc3ccc4ccccc4n3)ccc2c1 | 50 |
| O=C(O)Cc1sc(-c2ccccc2)nc1O | 1 |
| O=C(Cc1cccs1)Nc1ncc(Cc2ccccc2)s1 | 4 |
| Cc1ccc(-c2cc(C(=O)Nc3nnc(C(C)C)s3)no2)cc1F | 39 |
| Cc1ccc(NC(=O)Cn2cnc3nc(N(C)Cc4ccccc4)sc3c2=O)c(Br)c1 | -14 |
| CC(C)CC(=O)Nc1ccc2c(c1)C(N1CCC(C)CC1)=Nc1ccccc1O2 | 0 |
| FCCn1ncnc1CN1CCCCC[C@H]1C1CCCCC1 | 4 |
| O=S(=O)(c1cccc(Cl)c1)N1CCc2nc(N3CCCCC3)nc(Oc3ccccc3)c2C1 | 73 |
| COc1ccc(NC(=O)C2=NN(CC(=O)Nc3cccc(OC)c3)C(=O)CC2)cc1 | -12 |
| COc1cc2c(cc1OC)CN(c1noc(-c3ccccc3)n1)CC2 | -5 |
| O=C(COCC(=O)Nc1cccc(Cl)c1Cl)NCCC1=CCCCC1 | -3 |
| COc1ccc(-c2cc(C(F)(F)F)nc(-n3nc(-c4cccc(OC)c4)c(Cl)c3-c3cccc(OC)c3)n2)cc1 | 84 |
| CC(=O)N(c1ccccc1)[C@H]1C[C@@H](C)N(C(=O)C(F)(F)F)c2ccccc21 | 9 |
| CCc1ccc(-c2cc3n(n2)C[C@@](C)(C(=O)NC2CCCCC2)N(c2cc(C)cc(C)c2)C3=O)cc1 | 74 |
| O=C(CNC(=O)[C@H]1CC[C@H](CNS(=O)(=O)c2ccccc2)CC1)N1CCN(c2ccccc2)CC1 | 4 |
| O=C(N[C@@H]1CN(Cc2ccccn2)CCC[C@H]1O)c1ccc(OCc2ccccc2)cc1 | 30 |
